Records with an inconclusive call do not appear. Active and inactive are the calls of the source. Unless noted, calls follow the shape of the dose curve; as a rule, active = well fitted curve in the direction sought with a large enough effect in the repeat runs; inconclusive = weak or mixed curves; inactive = no such curve, though single readings can be large; an effect the other way counts as inactive or inconclusive.
What was measured:
[1] = qHTS assay to identify small molecule agonists of the peroxisome proliferator-activated receptor delta (PPARd) signaling pathway - cell viability counter screen (AID 743211); also: nearly all actives have a fitted effect of over 55% in size
Procedure, shortened: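 Read-out: CellTiter-Glo luminescence, 30 min RT, measured in the same wells as the beta-lactamase reporter. Cells: GeneBLAzer PPAR delta UAS-bla HEK293H, 3000 cells/well, compound exposure 17 h at 37C.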

[2] = qHTS assay to identify small molecule antagonists of the peroxisome proliferator-activated receptor delta (PPARd) signaling pathway - cell viability counter screen (AID 743213); also: nearly all actives have a fitted effect of over 50% in size
Procedure, shortened: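 HEK293H cells with the PPARd UAS-bla reporter, co-treated 17 h at 37 C with compounds and L165041 (300 nM final), were lysed with CellTiter-Glo. Luminescence indicated viable cell content.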

[3] = molecular target: Bile acid receptor (Homo sapiens) (UniProt Q96RI1); assay: qHTS assay to identify small molecule antagonists of the farnesoid-X-receptor (FXR) signaling pathway (AID 743217; active = well fitted inhibition curve with a large enough effect in the signal ratio in the repeat runs, not every such curve was filed as active; the % refers to the signal ratio)
Procedure, shortened: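 Beta-lactamase reporter under UAS control in HEK 293T cells; compound exposure 16 h at 37 °C in the presence of chenodeoxycholic acid (50 uM final); signal from B/G FRET substrate after 2 h at room temperature.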

[4] = qHTS assay to identify small molecule agonists of the farnesoid-X-receptor (FXR) signaling pathway - cell viability counter screen (AID 743218); also: nearly all actives have a fitted effect of over 45% in size
Procedure, shortened: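 In GeneBLAzer FXR-UAS-bla HEK 293T cells, compounds act for 16 h at 37 C. Cell viability is then scored in the reporter wells by CellTiter-Glo, 30 min at RT, luminescence.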

[5] = qHTS assay to identify small molecule antagonists of the farnesoid-X-receptor (FXR) signaling pathway - cell viability counter screen (AID 743221; active = well fitted cell-killing curve with a large enough effect in the repeat runs, not every such curve was filed as active; also: nearly all actives have a fitted effect of over 50% in size)
Procedure, shortened: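 HEK 293T FXR-bla cells, 5 h pre-incubation; compound + CDCA 50 uM final, 16 h, 37 C; beta-lactamase FRET read first, then CellTiter-Glo luminescence, 30 min RT.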

[6] = molecular target: Vitamin D3 receptor (Homo sapiens) (UniProt P11473); assay: qHTS assay to identify small molecule agonists of the vitamin D receptor (VDR) signaling pathway (AID 743222; calls by dose curve)
Procedure, shortened: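 Agonist activity measured in VDR-bla reporter cells. Exposure 16 h, 37C, 5% CO2; detection by B/G FRET substrate, 2 h RT.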

[7] = qHTS assay to identify small molecule agonists of the vitamin D receptor (VDR) signaling pathway - cell viability counter screen (AID 743224); also: series mostly up to about 63 µM; nearly all actives have a fitted effect of over 50% in size
Procedure, shortened: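 VDR-bla cell line, quantitative HTS format; 16 h compound incubation (37C, 5% CO2); ATP-based CellTiter-Glo luminescence measured in the reporter assay wells.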

[8] = qHTS assay to identify small molecule antagonists of the vitamin D receptor (VDR) signaling pathway - cell viability counter screen (AID 743225); also: nearly all actives have a fitted effect of over 50% in size
Procedure, shortened: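 Viability counter screen run in the same wells as the beta-lactamase reporter assay: HEK 293T VDR-UAS-bla cells, 16 h compound exposure at 37C with 3 nM (final) 1-alpha,25-dihydroxyvitamin D3. CellTiter-Glo luminescence, 30 min, room temperature.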

[9] = qHTS assay to identify small molecule agonists of the NFkB signaling pathway - cell viability counter screen (AID 1159515; calls by dose curve; also: series mostly up to about 61 µM; nearly all actives have a fitted effect of over 55% in size)
Procedure, shortened: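 Viability in NFkB-bla ME-180 cells was measured by CellTiter-Glo luminescence, 30 min room temperature, in wells already treated 5 hr with compounds and read for reporter FRET.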

[10] = qHTS assay to identify small molecule agonists of the endoplasmic reticulum stress response signaling pathway (AID 1159516; active = well fitted activation curve with a large enough effect in the signal ratio in the repeat runs, not every such curve was filed as active; the % refers to the signal ratio; also: potency is read from the fitted curve at half-maximal effect)
Procedure, shortened: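 ER stress element reporter (bla) in HeLa. 1,500 cells/well, overnight attachment; 5 hr compound; 2 hr RT substrate; dual-emission fluorescence.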

[11] = qHTS assay to identify small molecule agonists of the endoplasmic reticulum stress response signaling pathway - cell viability counter screen (AID 1159517; calls by dose curve)
Procedure, shortened: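 CellTiter-Glo was added to wells already read for beta-lactamase FRET, and luminescence was recorded 30 min later. Cells: ESRE-bla HeLa, 1,500 per well, compound exposure 5 hr at 37 C.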

[12] = qHTS assay to identify small molecule antagonists of the retinoid-related orphan receptor gamma (ROR-gamma) signaling pathway - cell viability counter screen (AID 1159520); also: nearly all actives have a fitted effect of over 50% in size
Procedure, shortened: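 Tet-on ROR gamma CHO cells (1,000/well) were plated 4 hr, given compounds in DMSO for 2 hr at 37 C, then induced with 1 uM final doxycycline for 16 hr. Viability was read as ATP by CellTiter-Glo luminescence after 30 min.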

[13] = molecular target: Nuclear receptor ROR-gamma (Homo sapiens) (UniProt P51449); assay: qHTS assay to identify small molecule antagonists of the retinoid-related orphan receptor gamma (ROR-gamma) signaling pathway (AID 1159521)
Procedure, shortened: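 Luminescence readout (ONE-Glo, 30 min RT) after 16 h doxycycline induction; loss of signal scored as antagonism. CHO cells with TET-inducible RORγ and RORE-LUC reporter; compounds added 2 h before 1 uM final doxycycline.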

[14] = qHTS assay to identify small molecule agonists of the AP-1 signaling pathway - cell viability counter screen (AID 1159525; calls by dose curve; also: nearly all actives have a fitted effect of over 55% in size)
Procedure, shortened: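 ME-180 AP-1-bla, 2500 cells/well, Opti-MEM + 0.5% dialyzed FBS; overnight 37 °C; cpd 15-pt titration, 5 h 37 °C; CellTiter-Glo 30 min RT; luminescence read; normalised to TOAB and DMSO controls.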

[15] = qHTS assay to identify small molecule agonists of the AP-1 signaling pathway (AID 1159526; calls by dose curve)
[16] = molecular target: Retinoic acid receptor RXR-alpha (Homo sapiens) (UniProt P19793); assay: qHTS assay to identify small molecule agonists of the RXR signaling pathway (AID 1159527; calls by dose curve; also: nearly all actives have a fitted effect of over 35% in size; also: potency is read from the fitted curve at half-maximal effect)
Procedure, shortened: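 Agonist mode; 9-cis retinoic acid positive control. HEK 293T UAS-bla reporter cells, 2% charcoal-stripped FBS, 16 hr compound exposure at 37 C/5% CO2. LiveBLAzer B/G FRET substrate 2 hr RT; ex 405, em 460/530 nm.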

[17] = molecular target: Peroxisome proliferator-activated receptor delta (Homo sapiens) (UniProt Q03181); assay: qHTS assay to identify small molecule agonists of the peroxisome proliferator-activated receptor delta (PPARd) signaling pathway (AID 743212; calls by dose curve)
Procedure, shortened: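 A PPARd-bla HEK293H line with beta-lactamase under an Upstream Activator Sequence is treated with compounds at 37 C. Substrate loading for 2 h at room temperature precedes the fluorescence measurement.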

[18] = molecular target: Peroxisome proliferator-activated receptor delta (Homo sapiens) (UniProt Q03181); assay: qHTS assay to identify small molecule antagonists of the peroxisome proliferator-activated receptor delta (PPARd) signaling pathway (AID 743215; active = well fitted inhibition curve with a large enough effect in the signal ratio in the repeat runs, not every such curve was filed as active; the % refers to the signal ratio;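 also: cells stimulated with agonist L165041 at 300 nM final during compound exposure; series mostly up to about 62 µM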)
Procedure, shortened: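 Antagonist-mode beta-lactamase reporter screen: HEK293H cells with UAS-bla under PPARd control, stimulated by 300 nM L165041 (final) alongside test compound for 17 h at 37 C, then FRET fluorescence after 2 h substrate incubation.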

[19] = molecular target: Vitamin D3 receptor (Homo sapiens) (UniProt P11473); assay: qHTS assay to identify small molecule antagonists of the vitamin D receptor (VDR) signaling pathway (AID 743223; active = well fitted inhibition curve with a large enough effect in the signal ratio in the repeat runs, not every such curve was filed as active; the % refers to the signal ratio)
Procedure, shortened: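 Beta-lactamase reporter read-out: FRET substrate fluorescence after 2 h at room temperature, following 16 h exposure of VDR-bla cells to test compound plus 3 nM (final) 1alpha,25-dihydroxyvitamin D3 agonist at 37C.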

[20] = molecular target: Bile acid receptor (Homo sapiens) (UniProt Q96RI1); assay: qHTS assay to identify small molecule agonists of the farnesoid-X-receptor (FXR) signaling pathway (AID 743220; active = well fitted activation curve with a large enough effect in the signal ratio in the repeat runs, not every such curve was filed as active; the % refers to the signal ratio)
Procedure, shortened: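 Beta-lactamase reporter under UAS control in GeneBLAzer FXR HEK 293T cells (5000/well) measured with LiveBLAzer FRET substrate after 2 h at room temperature. Compound exposure lasted 16 h at 37C.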

Measured: Potency

Peroxisome proliferator-activated receptor delta (Homo sapiens), sequence (Q03181 whole entry, looked up): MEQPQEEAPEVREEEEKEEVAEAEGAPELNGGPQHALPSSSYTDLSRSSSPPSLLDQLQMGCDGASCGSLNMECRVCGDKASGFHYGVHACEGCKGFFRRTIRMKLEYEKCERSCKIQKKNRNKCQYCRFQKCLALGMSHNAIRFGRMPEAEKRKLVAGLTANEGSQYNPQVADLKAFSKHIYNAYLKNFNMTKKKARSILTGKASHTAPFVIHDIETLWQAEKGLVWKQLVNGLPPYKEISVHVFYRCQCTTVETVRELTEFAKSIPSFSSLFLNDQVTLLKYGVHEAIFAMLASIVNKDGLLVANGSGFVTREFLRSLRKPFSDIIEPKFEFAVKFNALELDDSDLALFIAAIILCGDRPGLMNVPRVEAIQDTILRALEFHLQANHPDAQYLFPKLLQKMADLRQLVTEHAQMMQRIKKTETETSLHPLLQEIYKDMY
Bile acid receptor (Homo sapiens), sequence (Q96RI1 whole entry, looked up): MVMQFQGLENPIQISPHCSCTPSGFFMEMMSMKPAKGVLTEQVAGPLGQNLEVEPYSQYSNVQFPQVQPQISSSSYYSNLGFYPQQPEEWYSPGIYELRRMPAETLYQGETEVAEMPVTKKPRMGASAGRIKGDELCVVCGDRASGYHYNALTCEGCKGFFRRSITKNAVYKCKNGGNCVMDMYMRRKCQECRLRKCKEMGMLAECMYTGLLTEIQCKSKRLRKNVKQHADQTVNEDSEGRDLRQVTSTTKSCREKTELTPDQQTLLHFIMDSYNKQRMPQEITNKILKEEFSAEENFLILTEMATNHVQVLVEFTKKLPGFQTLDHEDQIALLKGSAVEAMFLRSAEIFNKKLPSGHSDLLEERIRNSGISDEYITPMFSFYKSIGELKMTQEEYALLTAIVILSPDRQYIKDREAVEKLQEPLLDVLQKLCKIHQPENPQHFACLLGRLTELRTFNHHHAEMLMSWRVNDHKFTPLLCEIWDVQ
Retinoic acid receptor RXR-alpha (Homo sapiens), sequence (P19793 whole entry, looked up): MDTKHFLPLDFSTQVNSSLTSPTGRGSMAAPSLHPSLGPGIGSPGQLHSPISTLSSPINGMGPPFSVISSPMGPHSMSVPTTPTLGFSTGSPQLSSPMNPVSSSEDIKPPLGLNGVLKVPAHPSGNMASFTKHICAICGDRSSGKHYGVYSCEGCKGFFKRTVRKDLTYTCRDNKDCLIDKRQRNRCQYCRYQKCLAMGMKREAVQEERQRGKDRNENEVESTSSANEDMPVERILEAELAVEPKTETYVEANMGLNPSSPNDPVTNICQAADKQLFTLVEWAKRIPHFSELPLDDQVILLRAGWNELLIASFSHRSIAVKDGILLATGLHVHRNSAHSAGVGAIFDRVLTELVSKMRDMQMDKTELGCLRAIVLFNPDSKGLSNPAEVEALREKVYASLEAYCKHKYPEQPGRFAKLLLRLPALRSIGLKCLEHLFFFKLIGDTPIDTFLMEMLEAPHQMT
Vitamin D3 receptor (Homo sapiens), sequence (P11473 whole entry, looked up): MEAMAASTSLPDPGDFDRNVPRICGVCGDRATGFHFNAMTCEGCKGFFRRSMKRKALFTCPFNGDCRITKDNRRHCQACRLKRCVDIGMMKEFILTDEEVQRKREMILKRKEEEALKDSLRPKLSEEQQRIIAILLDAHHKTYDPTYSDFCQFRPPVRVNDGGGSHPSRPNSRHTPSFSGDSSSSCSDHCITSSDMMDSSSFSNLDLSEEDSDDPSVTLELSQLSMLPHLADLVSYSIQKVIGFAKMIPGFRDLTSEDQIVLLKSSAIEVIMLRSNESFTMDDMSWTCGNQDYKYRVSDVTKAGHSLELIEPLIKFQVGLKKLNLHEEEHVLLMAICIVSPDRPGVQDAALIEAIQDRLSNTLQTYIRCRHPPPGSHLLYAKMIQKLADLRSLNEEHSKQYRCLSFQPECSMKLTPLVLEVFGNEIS

COc1ccc(C(O)(c2cncnc2)C2CC2)cc1 (stereo not drawn)
inactive: [1] | [2] | [3] | [4] | [5] | [6] | [7] | [8] | [9] | [10] | [11] | [12] | [13] | [14] | [15] | [16]

Nc1ccc2c(c1)Cc1ccccc1-2
inactive: [17] | [2] | [18] | [4] | [5] | [19] | [7] | [8] | [9] | [10] | [11] | [12] | [13] | [14] | [15] | [16]

CC(CC(C(N)=O)(c1ccccc1)c1ccccc1)N(C)C (stereo not drawn)
inactive: [1] | [17] | [2] | [18] | [4] | [5] | [6] | [19] | [8] | [9] | [10] | [11] | [12] | [13] | [14] | [15]

CC(C)OC(=O)Cc1ccccc1
inactive: [2] | [4] | [5] | [6] | [19] | [7] | [8] | [9] | [10] | [11] | [12] | [13] | [14] | [15] | [16]

O=C([O-])c1ccccn1.O=C([O-])c1ccccn1.O=C([O-])c1ccccn1.[Cr+3]
inactive: [1] | [2] | [4] | [5] | [8] | [9] | [10] | [11] | [12] | [13] | [14] | [15] | [16]

c1ccc2c(c1)-c1cccc3cccc-2c13
active: [10] 49 µM
inactive: [1] | [2] | [4] | [5] | [6] | [19] | [7] | [8] | [9] | [11] | [12] | [13] | [14] | [15] | [16]

CCCC(C)(COC(N)=O)COC(=O)NC(C)C (stereo not drawn)
inactive: [1] | [2] | [4] | [5] | [6] | [19] | [7] | [8] | [9] | [10] | [11] | [12] | [13] | [14] | [15] | [16]

CC(O)CN1CCN(CC(=O)[O-])CCN(CC(=O)[O-])CCN(CC(=O)[O-])CC1.[Gd+3] (stereo not drawn)
inactive: [1] | [17] | [2] | [18] | [3] | [4] | [20] | [5] | [6] | [19] | [7] | [9] | [10] | [11] | [12] | [13] | [14] | [15]

C[C@H]1O[C@H](OC2[C@@H](O)[C@@H](O)C(O)[C@H](O)[C@H]2O)[C@@H](N)C[C@@H]1N=C(N)C(=O)O (stereo partly drawn)
inactive: [17] | [2] | [18] | [4] | [5] | [7] | [8] | [9] | [10] | [11] | [12] | [13] | [14] | [15] | [16]

CC(Oc1cccc(Cl)c1)C(=O)O (stereo not drawn)
inactive: [1] | [17] | [2] | [18] | [3] | [20] | [19] | [8] | [9] | [10] | [11] | [12] | [13] | [14] | [15]

CC(C)(C)NCC(O)c1ccccc1Cl (stereo not drawn)
inactive: [2] | [4] | [5] | [8] | [9] | [10] | [11] | [12] | [13] | [14] | [15] | [16]

CCCCCCCCCCCCCCCl
inactive: [17] | [2] | [18] | [4] | [5] | [6] | [19] | [7] | [9] | [10] | [11] | [12] | [13] | [14] | [15] | [16]

CC(=O)OC(c1ccccc1)C(Cl)(Cl)Cl (stereo not drawn)
inactive: [1] | [17] | [2] | [18] | [3] | [4] | [20] | [5] | [7] | [9] | [10] | [11] | [12] | [13] | [14] | [15]

O=C(Cl)OCCOCCOC(=O)Cl
active: [16] 2.19 µM
inactive: [5] | [7] | [9] | [10] | [11] | [12] | [13] | [14] | [15]

N#CC1(N=NC2(C#N)CCCCC2)CCCCC1
inactive: [1] | [2] | [4] | [5] | [19] | [7] | [9] | [10] | [11] | [12] | [13] | [14] | [15] | [16]

C=CCOCC1CO1 (stereo not drawn)
inactive: [1] | [2] | [4] | [5] | [6] | [19] | [7] | [8] | [9] | [10] | [11] | [12] | [13] | [14] | [15] | [16]

C[C@H](N)[C@H](O)c1ccc(O)c(O)c1
inactive: [17] | [18] | [4] | [5] | [7] | [8] | [9] | [10] | [11] | [12] | [13] | [14] | [15] | [16]

NNCCO
inactive: [1] | [3] | [5] | [6] | [7] | [8] | [9] | [10] | [11] | [12] | [13] | [14] | [15] | [16]
